Source: PubChem
This is a sample that favours compounds with a hit; in the whole collection about 3.5% have one here.
Pf apPOL block: Pf-apPOL DNA polymerase inhibition | inhibition, % at 10 µM | Recombinant Pf-apPOL, molecular beacon fluorescence, 1.5 h | 0.25% of 210,000 active
mHTT-CaM PPI inh: inhibitors of human mutant huntingtin-calmodulin interaction | AlphaScreen His-mHTT/GST-CaM binding, luminescence | 3.6% of 190,000 active | inhibition, % at 15 µM | P42858;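 also: 0% = both proteins with DMSO and 100% = one protein alone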
Active calls of the source: *. Rule as the data show it: active = inhibition above about 50%; inactive = the rest.

`O=C(Nc1cc(F)ccc1F)N1CCn2cccc2C1Cc1ccccc1` (configuration not stated) gave Pf apPOL block -2 and mHTT-CaM PPI inh -2.
For Cc1ccc(-c2ccccc2N)o1 the results were Pf apPOL block -1 and mHTT-CaM PPI inh 19.
Screening CCCNc1cc(N2CCC(CCC(=O)NCc3ccncc3)CC2)ncn1 returned Pf apPOL block -9 and mHTT-CaM PPI inh 6.
Screening COc1ccc(S(=O)(=O)N=C2C=C(Nc3ccccc3OC)C(=O)c3ccccc32)cc1 returned Pf apPOL block 0 and mHTT-CaM PPI inh 91*.
Screening Cc1ccccc1NC(=O)CN1C(=O)CC(c2ccccc2)=Nc2cccnc21 returned Pf apPOL block 13 and mHTT-CaM PPI inh -5.
For CCn1c2c(c3ccccc31)CN(C(=O)c1ccc(C#N)cc1)CC2 the results were Pf apPOL block -4 and mHTT-CaM PPI inh 54*.
Screening CCc1ccc(NC(=O)CSc2nnc(-c3ccco3)o2)cc1 returned Pf apPOL block -9 and mHTT-CaM PPI inh 0.
`CCOc1ccc(C(O)c2nccn2C)cc1` (configuration not stated) gave Pf apPOL block 1 and mHTT-CaM PPI inh -2.
Fc1ccc(C2Nc3ccc(Br)cc3C3C=CCC32)cc1 (configuration not stated) was read as Pf apPOL block -1 and mHTT-CaM PPI inh 15.
For O=C(c1cc2cn(C3CC3)cc2s1)N1CCN(Cc2ccc3c(c2)OCO3)CC1 the results were Pf apPOL block -3 and mHTT-CaM PPI inh 63*.
Screening Fc1ccc(NCc2ccc3c(c2)OCCO3)cc1F returned Pf apPOL block 2 and mHTT-CaM PPI inh -14.
Screening CCc1ccccc1NC(=O)C1c2cc(OC)c(OC)cc2C(=O)N2CCc3ccccc3C12 (configuration not stated) returned Pf apPOL block -2 and mHTT-CaM PPI inh 63*.
O=[N+]([O-])c1ccc(Nc2nc(-c3ccncc3)cs2)cc1 was read as Pf apPOL block 12 and mHTT-CaM PPI inh -2.
For COCCN1C(=O)c2ccccc2C(C(=O)NC2CCCCCC2)C1c1ccc(F)cc1 (configuration not stated) the results were Pf apPOL block 1 and mHTT-CaM PPI inh 2.
For COc1ccc(OC)c(NC(=O)c2c(NC(=O)c3ccccc3F)sc3c2CCCC3)c1 the results were Pf apPOL block -24 and mHTT-CaM PPI inh -4.
`Cc1ccc(N(C)C(=O)C2CCN(c3ncnc4c3nc3n4CCCCC3)CC2)cc1C` gave Pf apPOL block -1 and mHTT-CaM PPI inh 56*.
For CCSc1nnc2c(n1)OC(c1ccccn1)Nc1ccc(Br)cc1-2 (configuration not stated) the results were Pf apPOL block 0 and mHTT-CaM PPI inh 10.
`COc1ccc(S(=O)(=O)N2CCC(C(=O)Nc3ccc(Cl)cc3)CC2)c2cccnc12` gave Pf apPOL block -7 and mHTT-CaM PPI inh 23.
`CC1=NN(C(=O)Cc2ccccc2)C(O)(c2ccc(Br)cc2)C1` (configuration not stated) gave Pf apPOL block -1 and mHTT-CaM PPI inh 16.
`Cc1cccc(CNC(=O)c2nn(C)c3c2CN(C(=O)c2c(F)cccc2F)CC3)c1` gave Pf apPOL block -7 and mHTT-CaM PPI inh -8.
Screening Cc1noc(-c2ccccc2Cl)c1C(=O)NCC1CCCO1 (configuration not stated) returned Pf apPOL block -3 and mHTT-CaM PPI inh -8.
For O=C1NC(c2cccc(F)c2)Nc2sc3c(c21)CCC3 (configuration not stated) the results were Pf apPOL block 2 and mHTT-CaM PPI inh 13.
Screening OC(CN1CCN(C2CCCCC2)CC1)c1ccc2c(c1)OCO2 (configuration not stated) returned Pf apPOL block 1 and mHTT-CaM PPI inh -3.
For Cc1cccc(NC(c2ccc(Br)cc2)c2ccc3cccnc3c2O)n1 (configuration not stated) the results were Pf apPOL block 4 and mHTT-CaM PPI inh 97*.
For Cc1ccc2cc3cc(C(=O)Nc4ccc5c(c4)OCO5)oc3nc2c1 the results were Pf apPOL block 0 and mHTT-CaM PPI inh -5.
Screening CCCc1nc(-c2c(C)cc(C)nc2NC(=O)c2cc(F)cc(F)c2)no1 returned Pf apPOL block -3 and mHTT-CaM PPI inh 3.
Screening COc1ccc(C2CN(C(=O)c3ccc(C)cc3)CC2C(=O)N2CCOCC2)cc1 (configuration not stated) returned Pf apPOL block 0 and mHTT-CaM PPI inh 6.
For Cc1ccc(C)c(NC(=O)Cn2cc3c(n2)CCC(C)C3)c1 (configuration not stated) the results were Pf apPOL block -3 and mHTT-CaM PPI inh -11.
Screening COc1ccccc1CNc1ccccc1 returned Pf apPOL block -10 and mHTT-CaM PPI inh 3.
For N#C/C(=C\c1cn(Cc2ccc(Cl)cc2)c2ccccc12)c1nn(CCO)c(N)c1C#N the results were Pf apPOL block -2 and mHTT-CaM PPI inh 69*.
For O=C(Nc1ncc(S(=O)(=O)c2ccc([N+](=O)[O-])cc2)s1)C1COc2ccccc2O1 (configuration not stated) the results were Pf apPOL block -3 and mHTT-CaM PPI inh 12.
Screening Cc1ccccc1NCN1C(=O)S/C(=C\c2ccccc2)C1=O returned Pf apPOL block 0 and mHTT-CaM PPI inh 53*.
For CCC(=O)N1CCc2c(c(C(=O)NCc3ccc(F)cc3)nn2C)C1 the results were Pf apPOL block -6 and mHTT-CaM PPI inh 18.
Screening COc1ccccc1C(=O)Nc1ccc(N2CCCC2)cc1 returned Pf apPOL block 0 and mHTT-CaM PPI inh 61*.
`CC(NC(=O)c1ccco1)C(=O)O` (configuration not stated) gave Pf apPOL block 1 and mHTT-CaM PPI inh 0.
`CCOc1ccccc1/C=C1\C(=O)Nc2ccc(Br)cc21` gave Pf apPOL block 1 and mHTT-CaM PPI inh 63*.
`CCN(CCCNC(=O)Cc1cn(C)c2ccccc12)c1ccccc1` gave Pf apPOL block -2 and mHTT-CaM PPI inh 53*.
`O=C1Nc2ccccc2CCC1NCc1ccccn1` (configuration not stated) gave Pf apPOL block -13 and mHTT-CaM PPI inh 71*.
Screening CN(C)c1ccc(C2NC(=O)c3c(sc4c3CCCC4)N2)cc1 (configuration not stated) returned Pf apPOL block 12 and mHTT-CaM PPI inh 26.
Cc1cc(C(=O)Nc2nnc(-c3csc(C)n3)o2)c(C)o1 was read as Pf apPOL block 9 and mHTT-CaM PPI inh 78*.
Screening COc1ccc(CCNC(=O)CSc2nc(-c3ccccc3Cl)ns2)cc1OC returned Pf apPOL block -3 and mHTT-CaM PPI inh 2.
Cn1c(/C(C#N)=C/c2ccccc2Cl)nc2ccccc21 was read as Pf apPOL block -2 and mHTT-CaM PPI inh -18.
COc1cccc(N2CCN(C(=O)c3ccc(C)cc3)C(C)C2=O)c1 (configuration not stated) was read as Pf apPOL block -2 and mHTT-CaM PPI inh -5.
For COc1ccc(-c2coc3c4c(ccc3c2=O)OCN(C2CCCCC2)C4)cc1 the results were Pf apPOL block -27 and mHTT-CaM PPI inh 14.
For Cc1cc(OCC(=O)Nc2cccc(Br)c2)nc(N2CCCCC2)n1 the results were Pf apPOL block -2 and mHTT-CaM PPI inh -19.
